Measured values: PubChem BioAssay (EPA / NIEHS)
Calls of active or inactive are those of the source. How the source made its calls: active means hit-call score of the fitted dose curve at least 0.9, where 1 is the maximum; inactive means score below 0.9.

Legend:
[1] = ATG_E_Box_CIS: Attagene CIS-FACTORIAL HepG2 Assay for human Enhancer Box (E-box) (AID 2282936); details: HepG2 E-box cis-reporter transcription, actives raise or lower the signal
Procedure, shortened: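 E-box-driven reporter transcripts measured in transiently transfected HepG2 after 24 h exposure: RNA reverse-transcribed, PCR-amplified, fluorescently labelled, digested and resolved by capillary electrophoresis. Gain or loss relative to DMSO.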

[2] = ATG_M_61_CIS: Attagene CIS-FACTORIAL HepG2 Assay for M61 Transcription Factor (Internal Marker) (AID 2282937); details: HepG2 Attagene CIS-FACTORIAL M61 internal marker reporter; actives raise or lower the signal
Procedure, shortened: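 Human liver HepG2, transient MRTU transfection (cis promoter elements), 24 h compound. Total RNA → oligo(dT) RT → PCR → FAM label → HpaI → CE. Internal background marker; bidirectional fitting, DMSO = baseline.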

[3] = ATG_EGR_CIS: Attagene CIS-FACTORIAL HepG2 Assay for human Early Growth Response 1 (EGR1) (AID 2282938); details: HepG2 Attagene CIS-FACTORIAL EGR reporter mRNA; actives raise or lower the signal
Procedure, shortened: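 Transient transfection of human HepG2 with multiple cis-regulated reporter units, chemical exposure 24 h, total RNA isolated. Reverse transcription, PCR, fluorescent labelling and capillary electrophoresis quantify reporter transcripts; activity fitted bidirectionally against DMSO.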

[4] = ATG_M_19_CIS: Attagene CIS-FACTORIAL HepG2 Assay for M19 Transcription Factor (Internal Marker) (AID 2282939); details: HepG2 Attagene CIS-FACTORIAL M19 internal marker reporter; actives raise or lower the signal
Procedure, shortened: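 HepG2 cells transiently transfected with cis-regulated multiplexed reporter units, dosed 24 h. Reporter mRNA quantified by RT-PCR and capillary electrophoresis; internal background marker fitted bidirectionally versus DMSO.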

[5] = ATG_ERE_CIS: Attagene CIS-FACTORIAL HepG2 Assay for Estrogen Response Element (ERE) (AID 2282940); details: HepG2 ERE cis-reporter, Attagene RNA transcript; actives raise or lower the signal
Procedure, shortened: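 HepG2 cells transiently transfected with multiplexed cis-element reporter units, measuring endogenous transcription factor activity; ERE reporter mRNA quantified after 24 h exposure by RT-PCR, fluorescent labelling, HpaI digestion and capillary electrophoresis. Bidirectional change versus DMSO.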

[6] = ATG_Ets_CIS: Attagene CIS-FACTORIAL HepG2 Assay for human Erythroblast Transformation Specific (ETS) (AID 2282941); details: HepG2 ETS cis-reporter transcription, actives raise or lower the signal
Procedure, shortened: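 Multiplexed reporter transcript profiling: HepG2, 24 h treatment, total RNA to cDNA, PCR, 6-FAM labelling, HpaI cut, capillary electrophoresis. Gain- or loss-of-signal fitted against DMSO.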

[7] = biological target: Hepatocyte nuclear factor 3-beta (Homo sapiens) (UniProt Q9Y261); assay: ATG_FoxA2_CIS: Attagene CIS-FACTORIAL HepG2 Assay for human Forkhead box A2 (FOXA2) (AID 2282942); details: HepG2 cis-reporter transcription factor activity, 24 h; actives raise or lower the signal
Sequence of Hepatocyte nuclear factor 3-beta (Homo sapiens) (Q9Y261 whole entry, looked up): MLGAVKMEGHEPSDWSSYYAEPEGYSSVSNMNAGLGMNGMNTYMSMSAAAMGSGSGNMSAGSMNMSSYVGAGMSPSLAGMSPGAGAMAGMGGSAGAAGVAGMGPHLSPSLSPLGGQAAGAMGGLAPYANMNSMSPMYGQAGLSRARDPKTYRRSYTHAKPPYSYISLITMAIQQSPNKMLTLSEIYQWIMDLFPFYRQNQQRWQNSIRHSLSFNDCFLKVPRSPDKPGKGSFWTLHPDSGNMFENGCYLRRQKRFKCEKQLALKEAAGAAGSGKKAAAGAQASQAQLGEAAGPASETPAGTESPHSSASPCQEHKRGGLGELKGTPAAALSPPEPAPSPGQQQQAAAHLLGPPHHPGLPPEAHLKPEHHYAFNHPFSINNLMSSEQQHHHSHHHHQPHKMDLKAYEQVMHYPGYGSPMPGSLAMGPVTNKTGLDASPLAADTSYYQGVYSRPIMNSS
Procedure, shortened: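 Transient MRTU transfection of HepG2 liver cells; 24 h treatment; total RNA → oligo(dT) RT → PCR → FAM primer extension → HpaI cut → CE. Bidirectional fit vs DMSO.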

[8] = ATG_FoxO_CIS: Attagene CIS-FACTORIAL HepG2 Assay for human Forkhead box O (FoxO) (AID 2282943); details: HepG2 Attagene cis-reporter, FoxO element, mRNA; actives raise or lower the signal
Procedure, shortened: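 Human hepatoma HepG2 cells carry transiently introduced reporter transcription units controlled by cis promoter elements. Chemical treatment lasted 24 h, and mRNA signal was compared with DMSO.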

[9] = ATG_GATA_CIS: Attagene CIS-FACTORIAL HepG2 Assay for human GATA Binding Protein (AID 2282944); details: HepG2 GATA cis-element reporter, Attagene multiplex mRNA; actives raise or lower the signal
Procedure, shortened: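 HepG2 cells transiently transfected with multiplexed cis-element reporter units measure endogenous GATA activity; after 24 h compound exposure, reporter mRNA quantified by RT-PCR and capillary electrophoresis. Changes fitted in both directions vs DMSO.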

[10] = biological target: Bile acid receptor (Homo sapiens) (UniProt Q96RI1); assay: ATG_IR1_CIS: Attagene CIS-FACTORIAL HepG2 Assay for human Nuclear Receptor Subfamily 1 Group H Member 4 (NR1H4), IR1 submotif (AID 2282946); details: IR1 reporter transcription, actives raise or lower the signal
Sequence of Bile acid receptor (Homo sapiens) (Q96RI1 whole entry, looked up): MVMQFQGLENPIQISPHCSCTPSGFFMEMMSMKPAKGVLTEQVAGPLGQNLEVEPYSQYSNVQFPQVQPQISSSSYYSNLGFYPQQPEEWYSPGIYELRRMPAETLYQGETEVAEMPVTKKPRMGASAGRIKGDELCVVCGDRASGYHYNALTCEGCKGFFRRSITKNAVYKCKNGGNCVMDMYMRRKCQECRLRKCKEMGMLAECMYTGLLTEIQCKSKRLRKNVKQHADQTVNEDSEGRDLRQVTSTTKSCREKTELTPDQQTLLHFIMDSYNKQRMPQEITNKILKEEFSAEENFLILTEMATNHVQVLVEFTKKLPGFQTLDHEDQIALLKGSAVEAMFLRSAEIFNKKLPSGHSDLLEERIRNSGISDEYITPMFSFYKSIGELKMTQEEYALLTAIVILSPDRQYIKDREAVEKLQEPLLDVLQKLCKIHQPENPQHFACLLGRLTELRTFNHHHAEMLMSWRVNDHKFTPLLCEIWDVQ
Procedure, shortened: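 HepG2 cells transiently transfected with multiplexed cis-element reporter units read endogenous transcription factor activity. After 24 h compound exposure, reporter mRNA was quantified by RT-PCR, fluorescent labelling, HpaI digestion and capillary electrophoresis; bidirectional fitting versus DMSO baseline.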

[11] = ATG_GRE_CIS: Attagene CIS-FACTORIAL HepG2 Assay for human Glucocorticoid Response Elements (GRE) (AID 2282947); details: HepG2 GRE cis-reporter, Attagene multiplex mRNA; actives raise or lower the signal
Procedure, shortened: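 Reporter transcripts read by RT-PCR with capillary electrophoresis fluorescence after a 24 h chemical exposure of HepG2 cells transiently transfected with multiple cis-element reporter units. Gain or loss fitted against DMSO.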

[12] = ATG_ISRE_CIS: Attagene CIS-FACTORIAL HepG2 Assay for human Interferon Regulatory Factor 1 (IRF1) binding to an Interferon-Stimulated Response Element (ISRE) (AID 2282948); details: HepG2 ISRE cis-reporter (Attagene), mRNA transcription readout; actives raise or lower the signal
Procedure, shortened: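 Signal reflects induction or loss of ISRE-linked reporter mRNA in transiently transfected HepG2 cells after a 24 h treatment, detected by fluorescent RT-PCR fragments on capillary electrophoresis and normalised to DMSO.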

[13] = ATG_M_32_CIS: Attagene CIS-FACTORIAL HepG2 Assay for M32 Transcription Factor (Internal Marker) (AID 2282949); details: HepG2 Attagene cis-factorial M32 reporter, mRNA; actives raise or lower the signal;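 further: background control marker of the multiplexed CIS panel rather than a real target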
Procedure, shortened: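 HepG2 human liver cells transiently transfected with cis-promoter-driven multiple reporter transcription units, dosed 24 h. Reporter mRNA quantified by RT-PCR, FAM-labelled primer extension, HpaI digest and capillary electrophoresis; bidirectional fit versus DMSO baseline.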

[14] = ATG_M_06_CIS: Attagene CIS-FACTORIAL HepG2 Assay for M06 Transcription Factor (Internal Marker) (AID 2282950); details: HepG2 Attagene CIS-FACTORIAL M06 internal marker reporter; actives raise or lower the signal
Procedure, shortened: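 Internal background marker within multiplexed cis-reporter HepG2 system. Cells transiently transfected, dosed 24 h; reporter mRNA measured by RT-PCR, HpaI digestion and capillary electrophoresis. Bidirectional fit relative to DMSO.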

[15] = biological target: Hepatocyte nuclear factor 6 (Homo sapiens) (UniProt Q9UBC0); assay: ATG_HNF6_CIS: Attagene CIS-FACTORIAL HepG2 Assay for human Hepatocyte Nuclear Factor 6 (HNF6) (AID 2282952); details: HepG2 Attagene cis-factorial HNF6 reporter transcription; actives raise or lower the signal
Sequence of Hepatocyte nuclear factor 6 (Homo sapiens) (Q9UBC0 whole entry, looked up): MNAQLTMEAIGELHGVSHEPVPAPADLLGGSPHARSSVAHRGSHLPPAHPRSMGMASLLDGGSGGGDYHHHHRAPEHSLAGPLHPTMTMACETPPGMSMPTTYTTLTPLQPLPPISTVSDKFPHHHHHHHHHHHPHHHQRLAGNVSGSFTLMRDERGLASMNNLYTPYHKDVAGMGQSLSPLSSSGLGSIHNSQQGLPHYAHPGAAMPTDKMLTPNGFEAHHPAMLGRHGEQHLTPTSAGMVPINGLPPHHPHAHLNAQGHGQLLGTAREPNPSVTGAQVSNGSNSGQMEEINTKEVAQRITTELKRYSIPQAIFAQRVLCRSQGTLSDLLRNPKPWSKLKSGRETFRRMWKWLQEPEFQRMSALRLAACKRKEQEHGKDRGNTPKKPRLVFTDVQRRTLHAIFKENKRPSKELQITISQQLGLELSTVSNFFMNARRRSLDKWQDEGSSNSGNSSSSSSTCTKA
Procedure, shortened: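 Endogenous factor activity read in transiently transfected HepG2 via promoter-regulated reporter transcripts. RNA harvested 24 h post-dosing, reverse-transcribed, PCR-amplified, FAM-labelled, HpaI-digested and resolved by capillary electrophoresis; fitted in both directions against DMSO.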

[16] = biological target: Heat shock factor protein 1 (Homo sapiens) (UniProt Q00613); assay: ATG_HSE_CIS: Attagene CIS-FACTORIAL HepG2 Assay for human Heat Shock Transcription Factor 1 (HSE) (AID 2282953); details: HepG2 HSE cis-reporter, Attagene RNA transcription; actives raise or lower the signal
Sequence of Heat shock factor protein 1 (Homo sapiens) (Q00613 whole entry, looked up): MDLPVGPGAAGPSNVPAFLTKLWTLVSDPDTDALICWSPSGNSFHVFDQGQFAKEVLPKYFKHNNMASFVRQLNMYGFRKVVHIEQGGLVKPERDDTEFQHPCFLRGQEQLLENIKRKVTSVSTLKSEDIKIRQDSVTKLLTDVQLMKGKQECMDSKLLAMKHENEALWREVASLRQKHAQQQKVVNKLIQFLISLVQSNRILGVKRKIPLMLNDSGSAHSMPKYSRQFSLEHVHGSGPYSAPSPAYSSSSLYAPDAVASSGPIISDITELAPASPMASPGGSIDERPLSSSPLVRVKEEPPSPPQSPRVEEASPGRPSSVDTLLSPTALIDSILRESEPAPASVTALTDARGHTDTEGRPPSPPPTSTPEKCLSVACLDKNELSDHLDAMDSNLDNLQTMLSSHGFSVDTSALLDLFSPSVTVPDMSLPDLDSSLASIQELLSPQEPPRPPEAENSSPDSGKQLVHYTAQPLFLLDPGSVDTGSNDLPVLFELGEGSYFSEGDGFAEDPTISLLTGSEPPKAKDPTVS
Procedure, shortened: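 HepG2 cells transfected with cis-promoter reporter units sensing endogenous transcription factor activity; reporter mRNA quantified 24 h post-dose by RT-PCR and capillary electrophoresis of 6-FAM-labelled products. Bidirectional fitting against DMSO.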

[17] = ATG_MRE_CIS: Attagene CIS-FACTORIAL HepG2 Assay for human Metal Responsive Element (MRE) (AID 2282954); details: HepG2 MRE cis-reporter transcription, Attagene multiplex; actives raise or lower the signal
Procedure, shortened: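 Endogenous MRE-dependent transcription read as reporter mRNA in transiently transfected human HepG2 cells at 24 h. RNA reverse-transcribed, PCR-amplified, labelled and resolved by capillary electrophoresis; gain or loss relative to DMSO.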

[18] = biological target: Hypoxia-inducible factor 1-alpha (Homo sapiens) (UniProt Q16665); assay: ATG_HIF1a_CIS: Attagene CIS-FACTORIAL HepG2 Assay for human Hypoxia Inducible Factor 1 (HIF1A) (AID 2282951); details: HepG2 Attagene cis-factorial HIF1a reporter transcription; actives raise or lower the signal
Sequence of Hypoxia-inducible factor 1-alpha (Homo sapiens) (Q16665 whole entry, looked up, the tested form may be a part): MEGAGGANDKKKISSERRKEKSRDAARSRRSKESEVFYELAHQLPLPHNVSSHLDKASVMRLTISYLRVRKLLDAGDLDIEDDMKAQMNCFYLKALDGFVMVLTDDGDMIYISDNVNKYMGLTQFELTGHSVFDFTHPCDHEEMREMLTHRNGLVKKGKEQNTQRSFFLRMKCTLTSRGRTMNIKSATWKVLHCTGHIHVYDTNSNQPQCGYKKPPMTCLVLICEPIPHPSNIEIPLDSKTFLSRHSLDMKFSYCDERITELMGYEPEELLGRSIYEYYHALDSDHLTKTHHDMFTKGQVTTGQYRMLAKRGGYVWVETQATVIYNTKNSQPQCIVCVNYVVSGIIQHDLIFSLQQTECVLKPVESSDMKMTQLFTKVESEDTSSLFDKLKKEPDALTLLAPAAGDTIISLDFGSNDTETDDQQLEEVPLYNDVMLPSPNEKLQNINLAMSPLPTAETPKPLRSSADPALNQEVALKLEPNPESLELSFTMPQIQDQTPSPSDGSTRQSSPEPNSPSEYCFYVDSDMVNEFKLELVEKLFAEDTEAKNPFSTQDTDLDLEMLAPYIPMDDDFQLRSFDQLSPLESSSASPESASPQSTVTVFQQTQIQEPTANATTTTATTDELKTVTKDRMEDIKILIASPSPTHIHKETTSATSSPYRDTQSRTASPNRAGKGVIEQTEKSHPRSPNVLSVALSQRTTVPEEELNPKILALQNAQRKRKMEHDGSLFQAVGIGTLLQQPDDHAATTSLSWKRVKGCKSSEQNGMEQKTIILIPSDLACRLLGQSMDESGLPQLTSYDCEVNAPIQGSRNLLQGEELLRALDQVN
Procedure, shortened: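 Transient MRTU transfection of human HepG2 liver cells, 24 h compound treatment, then total RNA isolation, oligo(dT) reverse transcription, PCR amplification, fluorescent labelling and capillary electrophoresis of reporter fragments. Gain or loss relative to DMSO.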

[19] = ATG_GLI_CIS: Attagene CIS-FACTORIAL HepG2 Assay for human Zinc Finger Protein GLI1 (AID 2282945); details: HepG2, Attagene cis-factorial reporter mRNA, GLI element; actives raise or lower the signal
Procedure, shortened: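 Bidirectional curve fits relative to DMSO, using reporter mRNA levels from RT-PCR plus capillary electrophoresis. Cells were HepG2 transiently carrying cis-regulated reporter constructs, harvested 24 h after dosing.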

[20] = ATG_PBREM_CIS: Attagene CIS-FACTORIAL HepG2 Assay for human Phenobarbital-responsive Enhancer Module (PBREM) (AID 2282955); details: HepG2 PBREM cis-reporter, Attagene multiplexed transcription; actives raise or lower the signal
Procedure, shortened: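 Endogenous transcription factors in human liver HepG2 cells drive a PBREM cis-element reporter, whose transcript level after 24 h treatment is quantified by RT-PCR with capillary electrophoresis; activity fitted in both directions against DMSO.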

Measured: outcome

CNC(=O)Oc1ccc2c(c1)[C@]1(C)CCN(C)[C@@H]1N2C
not listed: [18] | [19] | [20]
inactive: all other assays above

CC(c1cc2ccccc2s1)N(O)C(N)=O (stereo not given)
not listed: [10] | [19] | [20]
inactive: all other assays above

CC(=O)[O][Al][O]C(C)=O
not listed: [10] | [14] | [16]
inactive: all other assays above

Cc1ccccc1C=O
not listed: [10]
inactive: all other assays above
